Reference: PubChem BioAssay (NCI)
The panel holds about 79,000 compounds, 15% with a hit somewhere; the sample as a whole holds those more often. Active and inactive are the calls of the source. No stated cut-off is given here; in the data, active means growth inhibition above about 70%; inactive means the rest. Where a SMILES comes first, the peptide text is derived from it. The star is where a group is joined. Cbz = O=C(OCc1ccccc1)*

Key:
[1] = NCI Yeast Anticancer Drug Screen. Data for the rad50 strain (AID 155);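 further: 0% = growth of vehicle-only cultures of the same strain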; conditions: S. cerevisiae rad50 strain growth inhibition; at 50.0 µM; stronger effect = higher value
In short: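 Cells are treated with compound, grown, and their growth is then scored against vehicle-only cultures of the same repair-deficient yeast strain.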

[2] = NCI Yeast Anticancer Drug Screen. Data for the mec2-1 strain (AID 157); conditions: S. cerevisiae mec2-1 strain, at 50.0 µM, stronger effect = higher value
In short: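 Test agents were screened against the mec2-1 yeast strain, with defined DNA repair or cell cycle alteration. Growth was scored as inhibition against vehicle-only controls.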

[3] = NCI Yeast Anticancer Drug Screen. Data for the sgs1 mgt1 strain (AID 161);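 further: 0% = growth of cultures given vehicle only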; conditions: S. cerevisiae sgs1 mgt1 strain, at 50.0 µM, stronger effect = higher value
In short: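 Genetically altered yeast, compound exposure, growth inhibition relative to vehicle.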

[4] = NCI Yeast Anticancer Drug Screen. Data for the cln2 rad14 strain (AID 165);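 further: 0% = growth equal to vehicle treated cultures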; conditions: S. cerevisiae cln2 rad14 strain, at 50.0 µM, stronger effect = higher value
In short: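 Growth of compound-exposed yeast (cln2 rad14 genotype) measured and expressed as inhibition relative to vehicle.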

[5] = NCI Yeast Anticancer Drug Screen. Data for the bub3 strain (AID 167); conditions: S. cerevisiae bub3 mutant strain, at 50.0 µM, stronger effect = higher value
In short: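 Part of a panel of yeast mutants defective in DNA damage repair or cell cycle regulation. Each strain is grown with compound, and inhibition is calculated relative to solvent-treated cultures.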

[6] = NCI Yeast Anticancer Drug Screen. Data for the mlh1 rad18 strain (AID 175); conditions: S. cerevisiae mlh1 rad18 strain growth inhibition; at 50.0 µM; stronger effect = higher value
In short: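 In this whole-cell yeast screen, a strain with altered DNA damage repair is challenged with compound, and its growth is measured against matched vehicle-treated controls.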

Measured: growth inhibition

CC1(C)Oc2ccc(NC(=O)CCC(N)C(=O)O)cc2O1 (stereo not given)
inactive: [1] -28.2% | [2] -52.7% | [3] -1% | [4] 11.5% | [5] 16.5% | [6] -18.1%

Cn1c(=O)[nH]c2c(c1=O)CCCS2
inactive: [1] 3.75% | [2] 6.4% | [3] 20.4% | [4] 0.65% | [5] -19.6% | [6] -10.1%

CC(=O)OCC1(C)CCC(C)CO1 (stereo not given)
inactive: [1] -21.4% | [2] -4.45% | [3] 7.8% | [4] 15.2% | [5] 1.1% | [6] 7%

Nc1nc(C2CCCCC2)cc(=O)[nH]1
inactive: [1] 1.2% | [2] 9% | [3] -4.3% | [4] -25.1% | [5] 5.5% | [6] -0.65%

O=c1[nH]c2cc3[nH]c4ncccc4c(=O)c3cc2[nH]1
inactive: [1] -3.7% | [2] 0.15% | [3] -22.7% | [4] 8.15% | [5] -1.15% | [6] 21.3%

COC(=O)CC(NC(=O)C(Cc1ccccc1)NC(=O)OCc1ccccc1)C(=O)O (stereo not given)
inactive: [1] 31.5% | [2] 9.15% | [3] 18.2% | [4] 11.7% | [5] 2.1% | [6] 23.1%

O=C/C=C/N=c1ccn(O)cc1
inactive: [1] 8.65% | [2] 3.45% | [3] 3.05% | [4] -2.1% | [5] 4.25% | [6] 2.1%

C=CCC1(C)C=C(C)C(=O)C(C)=C1
inactive: [1] -6.05% | [2] -7% | [3] 18.6% | [4] 2.55% | [5] 16.2% | [6] 15.1%

CCOC(=O)CCC(NC(=O)C(CCC(=O)OCC)NC(=O)OCc1ccccc1)C(=O)O (stereo not given) (tested in a mixture with another compound) (Cbz-Glu(OEt)-Glu(OEt)-OH; configuration not given here)
inactive: [1] -43.5% | [2] 1.15% | [3] -11.2% | [4] -34.9% | [5] -52.9% | [6] 38.6%

C[C@@]12C[C@@H](c3ccccc3O1)N1CCCSC1=N2
inactive: [1] 20.2% | [2] -16% | [3] 4.6% | [4] 32.8% | [5] -9.8% | [6] 12.4%

COc1ccc2nc3cc([N+](=O)[O-])ccc3c(Nc3ccc(S(=O)(=O)NC(C)=O)cc3)c2c1
active: [1] 76.3% | [6] 75.2%
inactive: [2] 36.4% | [3] 67.8% | [4] 36% | [5] 64.5%

CCCCCCCCCCCCCCCCCC(=O)N/N=C\c1ccc(O)c(OC)c1
inactive: [1] -11.6% | [2] -13.6% | [3] -9.35% | [4] -56.8% | [5] -2.55% | [6] 6.5%

CCOC(=O)C(C(=O)OCC)=C1c2ccccc2Oc2ccccc21
inactive: [1] 39.1% | [2] 8% | [3] 14.7% | [4] -17.6% | [5] 33.5% | [6] 46%

O=S(=O)(c1ccc(Br)cc1)C(F)(F)F
inactive: [1] 11.1% | [2] 10% | [3] 0.1% | [4] 2.6% | [5] 12.7% | [6] 5.15%

CN(C)CCCNc1ccc2ncn3c4ccccc4c(=O)c1c23
inactive: [1] -2.15% | [2] 6.2% | [3] -3.35% | [4] 20.9% | [5] 1.5% | [6] 22.4%

O=C1COCC(=O)N1
inactive: [1] 7.35% | [2] -22% | [3] 8.85% | [4] -1.95% | [5] 0.05% | [6] -0.2%

N#C/C(=C\c1cc(Br)c(O)c(Br)c1)c1ccccn1
inactive: [1] 50.5% | [2] 50.1% | [3] 24.4% | [4] 2.55% | [5] -3.35% | [6] 52.6%

CC[N+]1(C)CCC(O)(c2ccccc2)C(C(=O)c2ccccc2)C1 (stereo not given)
inactive: [1] 3.5% | [2] -6.1% | [3] -5.55% | [4] 34.1% | [5] 6.1% | [6] 11.3%

Cc1ccc2ncccc2c1
inactive: [1] -2.75% | [2] -18.1% | [3] 1.8% | [4] -12.4% | [5] 3.9% | [6] -6.45%

COC(=O)N1c2ccccc2C23CCN4CCCC5(CCC12C(C(=O)O)C5)C43 (stereo not given)
inactive: [1] -2.6% | [2] 8.2% | [3] 0.15% | [4] -9.45% | [5] 3.9% | [6] 9.7%
